# Tests used:
# [1] = biological target: T1, Testis-specific serine/threonine-protein kinase 1 (Homo sapiens) (UniProt Q9BXA7); conditions: at 1 µM
# T1 sequence (whole entry): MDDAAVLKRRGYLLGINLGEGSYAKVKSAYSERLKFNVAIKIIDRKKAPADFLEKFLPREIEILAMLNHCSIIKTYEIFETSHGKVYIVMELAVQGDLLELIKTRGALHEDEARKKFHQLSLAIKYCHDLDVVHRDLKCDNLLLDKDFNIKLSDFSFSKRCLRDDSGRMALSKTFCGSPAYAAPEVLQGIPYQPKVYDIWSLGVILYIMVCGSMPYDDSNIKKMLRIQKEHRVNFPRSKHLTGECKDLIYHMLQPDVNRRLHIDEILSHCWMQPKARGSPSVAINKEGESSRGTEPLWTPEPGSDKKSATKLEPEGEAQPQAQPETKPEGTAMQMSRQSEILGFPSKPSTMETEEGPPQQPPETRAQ
# [2] = biological target: T1, Testis-specific serine/threonine-protein kinase 1 (Homo sapiens); conditions: at 10 µM
# [3] = biological target: T2, Tyrosine-protein kinase Tec (Homo sapiens) (UniProt P42680); conditions: at 1 µM
# T2 sequence (whole entry): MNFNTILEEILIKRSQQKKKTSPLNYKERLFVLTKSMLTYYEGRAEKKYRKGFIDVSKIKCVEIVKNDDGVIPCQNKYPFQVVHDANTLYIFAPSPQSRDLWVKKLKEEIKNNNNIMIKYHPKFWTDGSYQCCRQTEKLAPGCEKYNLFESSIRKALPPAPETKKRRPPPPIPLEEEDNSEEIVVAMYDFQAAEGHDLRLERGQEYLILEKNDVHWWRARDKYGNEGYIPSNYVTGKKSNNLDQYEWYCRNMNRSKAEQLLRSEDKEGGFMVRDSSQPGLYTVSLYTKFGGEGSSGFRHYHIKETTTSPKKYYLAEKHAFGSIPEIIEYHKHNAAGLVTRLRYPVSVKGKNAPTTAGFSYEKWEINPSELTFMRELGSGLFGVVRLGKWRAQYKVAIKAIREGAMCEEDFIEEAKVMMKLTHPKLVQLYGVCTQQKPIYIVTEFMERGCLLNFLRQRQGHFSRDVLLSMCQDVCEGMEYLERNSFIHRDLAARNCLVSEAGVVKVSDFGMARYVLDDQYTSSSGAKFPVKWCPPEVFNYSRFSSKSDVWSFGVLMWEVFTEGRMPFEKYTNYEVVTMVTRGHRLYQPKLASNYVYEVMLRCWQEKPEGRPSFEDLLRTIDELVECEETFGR
# [4] = biological target: T2, Tyrosine-protein kinase Tec (Homo sapiens); conditions: at 10 µM
# [5] = biological target: Angiopoietin-1 receptor (Homo sapiens) (UniProt Q02763); conditions: at 10 µM
# [6] = biological target: High affinity nerve growth factor receptor (Homo sapiens) (UniProt P04629); conditions: at 1 µM
# [7] = biological target: High affinity nerve growth factor receptor (Homo sapiens) (UniProt P04629); conditions: at 10 µM
# [8] = biological target: BDNF/NT-3 growth factors receptor (Homo sapiens) (UniProt Q16620); conditions: at 1 µM
# [9] = biological target: BDNF/NT-3 growth factors receptor (Homo sapiens) (UniProt Q16620); conditions: at 10 µM
# [10] = biological target: T3, Tyrosine-protein kinase TXK (Homo sapiens) (UniProt P42681); conditions: at 1 µM
# T3 sequence (whole entry): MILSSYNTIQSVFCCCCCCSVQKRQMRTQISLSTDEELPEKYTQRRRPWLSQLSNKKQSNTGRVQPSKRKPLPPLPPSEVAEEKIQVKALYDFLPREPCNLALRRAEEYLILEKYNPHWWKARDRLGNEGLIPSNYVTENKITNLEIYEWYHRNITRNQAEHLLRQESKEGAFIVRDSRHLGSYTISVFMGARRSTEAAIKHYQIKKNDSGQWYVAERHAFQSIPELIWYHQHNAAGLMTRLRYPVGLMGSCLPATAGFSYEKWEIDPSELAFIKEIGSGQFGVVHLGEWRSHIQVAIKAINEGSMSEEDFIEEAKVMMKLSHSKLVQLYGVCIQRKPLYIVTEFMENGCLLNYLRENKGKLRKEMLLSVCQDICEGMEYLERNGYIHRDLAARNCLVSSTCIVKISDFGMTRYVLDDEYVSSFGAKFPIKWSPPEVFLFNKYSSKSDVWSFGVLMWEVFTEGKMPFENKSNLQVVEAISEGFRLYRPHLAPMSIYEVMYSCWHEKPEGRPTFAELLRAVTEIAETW
# [11] = biological target: T3, Tyrosine-protein kinase TXK (Homo sapiens); conditions: at 10 µM
# [12] = biological target: T4, Serine/threonine-protein kinase ULK3 (Homo sapiens) (UniProt Q6PHR2); conditions: at 1 µM
# T4 sequence (whole entry): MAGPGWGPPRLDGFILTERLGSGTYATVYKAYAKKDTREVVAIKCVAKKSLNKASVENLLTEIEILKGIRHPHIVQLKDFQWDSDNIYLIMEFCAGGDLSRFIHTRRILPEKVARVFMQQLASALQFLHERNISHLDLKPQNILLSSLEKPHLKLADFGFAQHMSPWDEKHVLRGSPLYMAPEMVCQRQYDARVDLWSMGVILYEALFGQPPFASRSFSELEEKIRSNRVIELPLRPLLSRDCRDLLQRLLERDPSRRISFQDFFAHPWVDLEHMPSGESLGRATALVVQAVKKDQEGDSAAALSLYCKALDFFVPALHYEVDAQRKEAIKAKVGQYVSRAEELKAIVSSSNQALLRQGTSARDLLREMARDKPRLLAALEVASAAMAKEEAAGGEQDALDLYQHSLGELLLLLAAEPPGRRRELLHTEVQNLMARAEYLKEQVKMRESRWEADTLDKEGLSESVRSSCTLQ
# [13] = biological target: T4, Serine/threonine-protein kinase ULK3 (Homo sapiens); conditions: at 10 µM
# [14] = biological target: Serine/threonine-protein kinase WNK2 (Homo sapiens) (UniProt Q9Y3S1); conditions: at 1 µM;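 also: residual WNK2 kinase activity expressed as percent of uninhibited control, assayed in MOPS buffer at pH 7.0 containing EDTA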
# [15] = biological target: T5, Testis-specific serine/threonine-protein kinase 2 (Homo sapiens) (UniProt Q96PF2); conditions: at 10 µM
# T5 sequence (whole entry): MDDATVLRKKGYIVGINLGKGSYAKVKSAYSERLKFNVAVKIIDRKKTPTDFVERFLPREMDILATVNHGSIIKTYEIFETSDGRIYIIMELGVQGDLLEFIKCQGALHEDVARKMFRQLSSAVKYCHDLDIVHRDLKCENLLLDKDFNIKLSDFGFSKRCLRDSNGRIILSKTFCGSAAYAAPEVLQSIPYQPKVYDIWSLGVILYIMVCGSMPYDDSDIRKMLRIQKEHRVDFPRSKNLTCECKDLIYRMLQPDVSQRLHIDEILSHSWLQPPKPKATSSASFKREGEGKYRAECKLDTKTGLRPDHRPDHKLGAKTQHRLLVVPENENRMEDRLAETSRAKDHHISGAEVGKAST
# [16] = biological target: T6, Serine/threonine-protein kinase ULK2 (Homo sapiens) (UniProt Q8IYT8); conditions: at 1 µM
# T6 sequence (whole entry): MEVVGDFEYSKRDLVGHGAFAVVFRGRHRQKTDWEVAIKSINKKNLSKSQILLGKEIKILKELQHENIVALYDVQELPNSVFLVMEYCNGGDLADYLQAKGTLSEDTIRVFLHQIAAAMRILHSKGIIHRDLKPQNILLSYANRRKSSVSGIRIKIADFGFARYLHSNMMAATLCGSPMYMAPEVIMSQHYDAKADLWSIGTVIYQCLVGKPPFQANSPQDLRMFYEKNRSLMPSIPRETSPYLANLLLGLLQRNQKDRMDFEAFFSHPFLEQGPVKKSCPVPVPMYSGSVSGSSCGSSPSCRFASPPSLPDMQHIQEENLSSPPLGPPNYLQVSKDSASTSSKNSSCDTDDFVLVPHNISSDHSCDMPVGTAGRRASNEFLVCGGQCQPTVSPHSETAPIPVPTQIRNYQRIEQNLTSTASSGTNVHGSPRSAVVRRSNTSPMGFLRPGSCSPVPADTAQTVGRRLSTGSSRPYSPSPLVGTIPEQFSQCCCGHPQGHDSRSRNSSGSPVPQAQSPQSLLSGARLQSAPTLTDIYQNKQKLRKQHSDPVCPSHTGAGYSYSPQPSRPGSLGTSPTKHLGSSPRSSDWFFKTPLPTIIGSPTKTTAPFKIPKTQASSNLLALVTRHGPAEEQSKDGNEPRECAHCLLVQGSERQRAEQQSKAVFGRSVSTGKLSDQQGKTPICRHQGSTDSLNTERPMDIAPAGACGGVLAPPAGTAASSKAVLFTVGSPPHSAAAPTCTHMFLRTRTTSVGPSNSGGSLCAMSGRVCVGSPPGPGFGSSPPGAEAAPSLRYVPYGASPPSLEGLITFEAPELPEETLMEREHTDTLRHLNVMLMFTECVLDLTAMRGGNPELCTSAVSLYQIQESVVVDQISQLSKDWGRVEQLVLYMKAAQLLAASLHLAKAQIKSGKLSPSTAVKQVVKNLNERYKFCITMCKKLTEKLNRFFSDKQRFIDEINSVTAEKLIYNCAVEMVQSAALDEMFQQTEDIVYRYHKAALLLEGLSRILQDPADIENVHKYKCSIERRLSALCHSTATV
# [17] = biological target: Serine/threonine-protein kinase VRK2 (Homo sapiens) (UniProt Q86Y07); conditions: at 1 µM;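 also: remaining VRK2 kinase activity expressed as percent of uninhibited control, measured in MOPS buffer at pH 7.0 containing EDTA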
# [18] = biological target: T6, Serine/threonine-protein kinase ULK2 (Homo sapiens); conditions: at 10 µM
# Chain of High affinity nerve growth factor receptor (Homo sapiens) (P04629 33-796 limits assumed): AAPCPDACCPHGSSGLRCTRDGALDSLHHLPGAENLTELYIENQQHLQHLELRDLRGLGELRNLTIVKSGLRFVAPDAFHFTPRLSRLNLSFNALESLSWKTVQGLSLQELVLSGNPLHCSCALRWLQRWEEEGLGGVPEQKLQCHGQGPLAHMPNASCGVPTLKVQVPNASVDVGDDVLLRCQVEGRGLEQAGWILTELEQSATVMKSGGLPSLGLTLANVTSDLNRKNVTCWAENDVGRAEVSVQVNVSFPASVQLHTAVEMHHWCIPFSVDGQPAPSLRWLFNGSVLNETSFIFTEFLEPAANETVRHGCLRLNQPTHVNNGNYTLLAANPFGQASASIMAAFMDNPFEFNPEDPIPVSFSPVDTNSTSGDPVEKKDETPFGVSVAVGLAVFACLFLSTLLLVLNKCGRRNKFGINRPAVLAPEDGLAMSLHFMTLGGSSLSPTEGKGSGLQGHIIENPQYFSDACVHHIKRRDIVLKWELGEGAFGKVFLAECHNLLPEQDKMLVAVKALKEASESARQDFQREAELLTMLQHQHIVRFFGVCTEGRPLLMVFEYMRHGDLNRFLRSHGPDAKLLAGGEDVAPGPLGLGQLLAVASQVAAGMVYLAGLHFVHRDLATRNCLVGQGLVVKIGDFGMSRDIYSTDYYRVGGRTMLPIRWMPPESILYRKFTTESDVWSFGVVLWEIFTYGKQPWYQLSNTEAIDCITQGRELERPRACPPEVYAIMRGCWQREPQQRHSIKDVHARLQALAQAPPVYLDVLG
# Chain of BDNF/NT-3 growth factors receptor (Homo sapiens) (Q16620 32-822 limits assumed): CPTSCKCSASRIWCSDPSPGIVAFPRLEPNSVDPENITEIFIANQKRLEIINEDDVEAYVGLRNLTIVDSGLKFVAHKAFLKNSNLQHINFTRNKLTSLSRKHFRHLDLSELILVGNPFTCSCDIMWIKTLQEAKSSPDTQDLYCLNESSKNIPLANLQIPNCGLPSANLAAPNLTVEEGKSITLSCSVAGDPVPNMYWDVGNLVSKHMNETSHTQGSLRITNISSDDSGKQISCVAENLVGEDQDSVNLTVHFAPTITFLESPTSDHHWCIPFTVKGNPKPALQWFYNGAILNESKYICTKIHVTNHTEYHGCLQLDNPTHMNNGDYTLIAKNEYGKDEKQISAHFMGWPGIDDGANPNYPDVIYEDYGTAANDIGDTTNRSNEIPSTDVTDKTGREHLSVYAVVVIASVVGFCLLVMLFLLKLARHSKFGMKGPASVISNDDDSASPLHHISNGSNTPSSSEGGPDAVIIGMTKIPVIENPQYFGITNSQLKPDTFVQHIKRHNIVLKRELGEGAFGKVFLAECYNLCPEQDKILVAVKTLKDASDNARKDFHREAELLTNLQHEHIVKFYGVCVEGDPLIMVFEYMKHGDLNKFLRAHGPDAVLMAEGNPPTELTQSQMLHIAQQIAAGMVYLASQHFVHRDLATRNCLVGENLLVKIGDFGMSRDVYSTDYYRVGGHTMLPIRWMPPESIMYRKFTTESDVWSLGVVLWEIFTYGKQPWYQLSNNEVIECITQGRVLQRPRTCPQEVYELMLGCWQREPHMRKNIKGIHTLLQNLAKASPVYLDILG
# Chain of Serine/threonine-protein kinase WNK2 (Homo sapiens) (Q9Y3S1 whole entry): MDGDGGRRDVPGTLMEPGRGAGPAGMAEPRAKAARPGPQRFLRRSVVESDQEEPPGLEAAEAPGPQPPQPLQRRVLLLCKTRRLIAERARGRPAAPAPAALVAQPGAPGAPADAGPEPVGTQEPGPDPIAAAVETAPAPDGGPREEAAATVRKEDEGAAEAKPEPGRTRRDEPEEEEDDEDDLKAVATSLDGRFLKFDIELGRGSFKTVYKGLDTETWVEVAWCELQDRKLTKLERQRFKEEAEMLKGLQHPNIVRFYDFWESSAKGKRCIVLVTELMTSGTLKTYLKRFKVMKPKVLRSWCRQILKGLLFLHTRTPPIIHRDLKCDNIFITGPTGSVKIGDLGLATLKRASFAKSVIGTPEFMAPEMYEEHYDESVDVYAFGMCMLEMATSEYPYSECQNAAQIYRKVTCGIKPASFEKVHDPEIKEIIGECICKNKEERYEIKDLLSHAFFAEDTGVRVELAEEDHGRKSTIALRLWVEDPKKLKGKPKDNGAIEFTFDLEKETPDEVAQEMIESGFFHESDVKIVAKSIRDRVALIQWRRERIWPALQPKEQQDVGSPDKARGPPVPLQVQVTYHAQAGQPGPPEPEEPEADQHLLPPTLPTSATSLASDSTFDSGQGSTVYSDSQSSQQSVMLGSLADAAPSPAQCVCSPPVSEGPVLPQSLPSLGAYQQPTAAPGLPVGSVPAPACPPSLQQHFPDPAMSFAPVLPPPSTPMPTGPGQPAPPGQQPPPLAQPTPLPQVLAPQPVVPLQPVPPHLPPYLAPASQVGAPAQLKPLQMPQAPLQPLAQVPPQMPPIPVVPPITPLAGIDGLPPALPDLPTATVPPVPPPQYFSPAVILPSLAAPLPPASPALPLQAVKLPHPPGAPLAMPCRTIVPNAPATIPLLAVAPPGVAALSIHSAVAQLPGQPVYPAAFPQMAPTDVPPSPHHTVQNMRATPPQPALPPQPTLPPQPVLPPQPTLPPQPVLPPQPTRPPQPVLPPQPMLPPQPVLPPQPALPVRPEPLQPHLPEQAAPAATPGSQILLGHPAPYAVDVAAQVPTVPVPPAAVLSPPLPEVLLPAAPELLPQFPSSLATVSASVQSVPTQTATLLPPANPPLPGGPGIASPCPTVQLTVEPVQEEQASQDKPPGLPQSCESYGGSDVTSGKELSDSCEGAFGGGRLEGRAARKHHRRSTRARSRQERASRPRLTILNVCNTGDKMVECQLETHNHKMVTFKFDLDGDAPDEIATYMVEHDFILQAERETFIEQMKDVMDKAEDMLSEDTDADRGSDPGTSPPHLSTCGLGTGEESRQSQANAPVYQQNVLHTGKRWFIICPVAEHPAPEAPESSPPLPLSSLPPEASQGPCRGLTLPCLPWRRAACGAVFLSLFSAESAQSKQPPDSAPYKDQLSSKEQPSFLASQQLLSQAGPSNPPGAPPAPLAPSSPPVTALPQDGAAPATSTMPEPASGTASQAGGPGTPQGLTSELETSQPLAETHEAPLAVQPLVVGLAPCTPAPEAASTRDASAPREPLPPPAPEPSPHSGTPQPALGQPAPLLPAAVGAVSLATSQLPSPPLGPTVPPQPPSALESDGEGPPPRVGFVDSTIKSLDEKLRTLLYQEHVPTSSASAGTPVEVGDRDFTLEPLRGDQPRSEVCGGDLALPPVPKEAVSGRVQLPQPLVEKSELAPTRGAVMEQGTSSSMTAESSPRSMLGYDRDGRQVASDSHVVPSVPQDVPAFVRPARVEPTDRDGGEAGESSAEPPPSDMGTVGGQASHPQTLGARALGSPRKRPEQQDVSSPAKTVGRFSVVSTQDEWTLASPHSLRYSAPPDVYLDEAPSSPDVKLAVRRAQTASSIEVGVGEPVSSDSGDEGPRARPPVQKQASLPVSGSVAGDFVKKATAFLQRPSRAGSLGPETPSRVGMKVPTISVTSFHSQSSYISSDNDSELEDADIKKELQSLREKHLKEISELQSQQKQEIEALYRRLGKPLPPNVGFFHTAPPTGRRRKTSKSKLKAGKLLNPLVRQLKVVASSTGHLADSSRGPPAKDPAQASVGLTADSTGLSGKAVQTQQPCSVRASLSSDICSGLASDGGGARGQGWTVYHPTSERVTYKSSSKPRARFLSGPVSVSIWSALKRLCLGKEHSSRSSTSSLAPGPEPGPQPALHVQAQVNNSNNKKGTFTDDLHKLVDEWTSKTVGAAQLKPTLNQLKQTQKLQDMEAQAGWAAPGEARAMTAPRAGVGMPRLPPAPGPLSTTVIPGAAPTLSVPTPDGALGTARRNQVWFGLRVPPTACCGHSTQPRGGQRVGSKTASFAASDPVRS
# Chain of Angiopoietin-1 receptor (Homo sapiens) (Q02763 whole entry): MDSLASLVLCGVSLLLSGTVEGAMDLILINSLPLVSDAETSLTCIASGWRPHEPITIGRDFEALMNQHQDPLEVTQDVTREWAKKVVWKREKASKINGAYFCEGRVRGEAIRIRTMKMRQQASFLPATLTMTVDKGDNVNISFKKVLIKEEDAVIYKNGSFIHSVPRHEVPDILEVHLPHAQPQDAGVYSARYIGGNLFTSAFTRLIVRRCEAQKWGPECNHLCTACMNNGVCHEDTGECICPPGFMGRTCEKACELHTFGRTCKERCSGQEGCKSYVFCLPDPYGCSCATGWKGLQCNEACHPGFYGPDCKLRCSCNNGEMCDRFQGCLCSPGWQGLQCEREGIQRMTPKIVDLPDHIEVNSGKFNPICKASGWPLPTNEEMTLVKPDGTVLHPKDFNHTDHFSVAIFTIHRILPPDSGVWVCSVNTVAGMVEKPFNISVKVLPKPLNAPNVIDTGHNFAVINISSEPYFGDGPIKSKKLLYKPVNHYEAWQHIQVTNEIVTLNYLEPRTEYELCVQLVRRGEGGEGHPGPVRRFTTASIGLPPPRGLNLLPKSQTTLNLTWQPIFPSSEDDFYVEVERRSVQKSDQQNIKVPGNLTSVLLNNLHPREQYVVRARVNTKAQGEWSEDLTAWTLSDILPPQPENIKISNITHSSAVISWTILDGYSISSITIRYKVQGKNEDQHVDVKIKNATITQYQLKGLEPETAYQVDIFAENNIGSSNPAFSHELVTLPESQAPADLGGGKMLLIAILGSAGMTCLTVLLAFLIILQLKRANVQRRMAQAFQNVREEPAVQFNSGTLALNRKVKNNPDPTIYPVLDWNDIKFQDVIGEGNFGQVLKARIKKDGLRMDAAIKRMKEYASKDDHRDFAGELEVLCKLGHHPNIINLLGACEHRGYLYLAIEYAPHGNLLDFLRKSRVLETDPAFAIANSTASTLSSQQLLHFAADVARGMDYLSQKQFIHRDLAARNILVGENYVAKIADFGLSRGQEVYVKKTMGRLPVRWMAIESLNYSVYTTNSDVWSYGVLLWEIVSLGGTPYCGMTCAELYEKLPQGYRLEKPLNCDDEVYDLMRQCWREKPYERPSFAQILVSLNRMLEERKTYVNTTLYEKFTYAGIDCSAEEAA
SMILES,residual activity [1],residual activity [2],residual activity [3],residual activity [4],residual activity [5],residual activity [6],residual activity [7],residual activity [8],residual activity [9],residual activity [10],residual activity [11],residual activity [12],residual activity [13],residual activity [14],residual activity [15],residual activity [16],residual activity [17],residual activity [18]
COc1cc2c(cc1OC)-c1n[nH]c(Nc3cccc(F)c3)c1C2,77%,68%,63%,18%,74%,69%,6%,56%,31%,64%,20%,98%,72%,78% (inactive),,,,
Cn1c2ccccc2c2c3c(c4c5ccccc5n(CCC#N)c4c21)CNC3=O,12%,10%,4%,9%,,0%,-1%,44%,-12%,8%,8%,39%,16%,97% (inactive),40%,99%,97% (inactive),
O=S(=O)(NCCNC/C=C/c1ccc(Br)cc1)c1cccc2cnccc12,100%,67%,,,69%,,78%,,,74%,61%,,,,,,,
COc1cc2nccc(Oc3ccc(NC(=O)Nc4cc(C)on4)c(Cl)c3)c2cc1OC,,,,,,2%,0%,42%,-10%,98%,45%,,,100% (inactive),,97%,103% (inactive),99%

# Reference: ChEMBL document CHEMBL2218924, “A broad activity screen in support of a chemogenomic map for kinase signalling research and drug discovery” (Biochem J, 2013)
